The results in this text go back to PubChem BioAssay AID492952 (Southern Research Specialized Biocontainment Screening …, 2010).

The campaign covered roughly 2,300 compounds. About 1,500 (65%) were called active. How the calls were made is not given here. The set was probably picked from earlier hits. The list shows a part of the results. Entries with a potency or affinity are not part of this list.

The nature of the assay: replicating M. tuberculosis growth inhibition, dose response, non-replicating M. tuberculosis project, H37Rv (AID 492952).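 Further: Mycobacterium tuberculosis grown in culture; growth inhibition read after a week of incubation.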 Conditions: series mostly up to 50 µM.
For the compound `CCCCn1nnc(NC(=O)COc2ccc(Cl)c(C)c2)n1`, the compound was classed as inactive.
As for `O=c1c2c([N+](=O)[O-])cc([N+](=O)[O-])cc2nc2ccccn12`, the outcome was inactive.
On to `COc1cc(Cl)cc(/C=N/NC(N)=O)c1O`, for which the compound was classed as inactive.
On to `CCSc1nc(O)c(C2OC(=O)c3c2ccc(OC)c3OC)c(=O)n1-c1ccccc1` (stereo not drawn), for which the outcome was inactive.
For `NCCNc1ccc([N+](=O)[O-])c2cccnc12`, the outcome was inactive.
Next, `C/C(=N/NC(=O)c1ccco1)c1ccc(Br)s1`: “inactive”; `C/C(=N\NC(=O)c1ccco1)c1cc(Cl)sc1Cl`: “inactive”.
Take `Cc1cccnc1NC(=O)COc1ccc2oc3c(c2c1)CCCC3`: the result was inactive.
Next, `CCOC(=O)N1CCN(c2cc(C)c([N+](=O)[O-])cc2F)CC1`: “inactive”.
As to `Cc1ccc(NC(=O)c2noc(C(C)C)c2[N+](=O)[O-])cc1`, the call was inactive.
Take `Cc1ccnc(-n2sc3ccccc3c2=O)n1`: the outcome was inactive.
With `O=c1ccn(-c2ccccc2)[nH]1`, the call was inactive.
Next, `O=c1oc(-c2ccccc2[N+](=O)[O-])nc2ccccc12`: “inactive”; `COc1ccc(OCc2n[nH]c(=S)o2)cc1`: “inactive”.
Regarding `C=CC(=O)Oc1ccc(N2Cc3ccccc3C2=O)cc1`, the compound was classed as inactive.
With `CN1CCN(Cc2cc(C(C)(C)C)c(O)c(C(C)(C)C)c2)CC1`, the compound was called inactive.
`CCCn1c(O)c(N=NC(=O)c2ccco2)c2ccccc21`: the outcome was inactive.
Turning to `CCCN1C(=O)SC(CC(=O)Nc2ccccc2)C1=O` (stereo not drawn), the call was inactive.
The value for `CCCCn1c(N)c(-c2nc3ccccc3o2)c2c([N+](=O)[O-])nn(CC)c(=O)c21` was “inactive”.
`C/C(=N\NC(=O)c1ccccc1)c1nc2ccccc2n1C`: the compound was classed as inactive.
On to `Cc1cc(C)c(OCC(=O)Nc2nnc(-c3ccco3)o2)c(C)c1`, for which the result was inactive.
`Cc1cccc(CSc2nnc(-c3ccco3)o2)c1`: the outcome was inactive.
Consider `CC1=CN2C(=N)/C(=C/c3ccc([N+](=O)[O-])o3)C(=O)N=C2S1`, for which the result was inactive.
Turning to `CN(/N=C/c1ccc([N+](=O)[O-])o1)c1ccccc1`, the compound was called inactive.
As to `Cc1cc(C)n(-c2ccc(C(=O)OCC(=O)Nc3cc(Cl)ccc3[N+](=O)[O-])cc2)n1`, the result was inactive.
Take `COC(=O)C1=C(C)N(CC2CC2)C(=NCc2cccc(Cl)c2)N[C@H]1c1ccccc1`: the outcome was inactive.
Next, `CCCC(C)C(=O)Nc1ccc(Cl)cn1` (stereo not drawn): “inactive”; `CC(C(=O)OCC(=O)c1ccccc1)N1C(=O)C2C3CCC(C3)C2C1=O` (stereo not drawn): “inactive”; `CC(Cc1ccccc1Sc1ccccc1)N(C)C` (stereo not drawn): “inactive”.
Next, `Cc1ccc(-c2ccc(/C=N/NC(=O)CN3CCCC3)o2)cc1Cl`: “inactive”; `CN1CCN(/N=C/c2ccc(-c3ccc([N+](=O)[O-])cc3Cl)o2)CC1`: “inactive”; `COc1ccc(Cl)cc1N=Cc1c(O)c2ccccc2oc1=O`: “inactive”.
The value for `COc1ccccc1-n1c(=O)oc2ccc(Cl)cc2c1=O` was “inactive”.
On to `O=C(N/N=C\c1ccccc1OCc1ccccc1)c1ccco1`, for which the result was inactive.
With `O=C(N[C@@H]1C[C@H]2CC[C@@H]1C2)c1ccco1`, the compound was called inactive.
Consider `Cc1ccc(C(=O)NCCOc2cccc(C)c2)cc1`, for which the compound was called inactive.
Consider `CCCCNC(=O)N1CCc2ccccc2C1`, for which the result was inactive.
As for `O=C1CC(N2CCN(Cc3ccccc3)CC2)C(=O)N1CCc1ccccc1` (stereo not drawn), the compound was classed as inactive.
Turning to `CCN1CCN(C(=O)CN(Cc2ccccc2)S(C)(=O)=O)CC1`, the call was inactive.
Take `O=C(NCc1ccccc1CN1CCCC1)c1cc2ccccc2o1`: the call was inactive.
As to `O=C(CCS(=O)(=O)Cc1ccccc1)Nc1ncc([N+](=O)[O-])s1`, the outcome was inactive.
Consider `O=C(N/N=C/c1c(O)ccc2ccccc12)c1ccc(Br)o1`, for which the outcome was inactive.
Regarding `CCCCN(C)C(=O)c1cc2cc3ccc(OC)cc3nc2s1`, the outcome was inactive.
`O=C(CNC(=O)c1ccccc1F)OCc1csc(-c2ccccc2)n1`: the compound was called inactive.
In the case of `CCCOC(=O)c1ccc(OC(=O)c2ccco2)cc1`, the call was inactive.
Next, `O=C(NCC1CCCCC1)c1ccco1`: “inactive”.
Turning to `C/C(=N/NC(=O)c1cccc(C)c1)c1c(O)cc(C)oc1=O`, the compound was classed as inactive.
Take `COc1cccc(NC(=O)c2ccc(-c3ccc([N+](=O)[O-])cc3)o2)c1`: the call was inactive.
For the compound `O=C(Nc1ncc([N+](=O)[O-])s1)c1cccs1`, the outcome was inactive.
For `O=C1/C(=C\c2ccco2)SC(=S)N1c1ccc(O)cc1`, the result was inactive.
Take `O=C(NNC1=C(C(=O)C(F)(F)F)CCC1)c1ccccc1Cl`: the compound was classed as inactive.
Consider `Cc1c(Cl)cccc1NC(=O)C1COc2ccccc2O1` (stereo not drawn), for which the call was inactive.
The value for `Cc1ccccc1C(=O)NNc1ccc([N+](=O)[O-])cc1` was “inactive”; that for `O=C(COc1ccc2ccccc2c1)N1CCCC1` was “inactive”; that for `O=C(c1cccc2cccc(O)c12)N1CCCCC1` was “inactive”.
The value for `Cc1ccc(C(=O)N/N=C/c2cccc3ccccc23)cn1` was “inactive”.
Next, `CCN(CC)CCSc1nnc2c3cc(C)ccc3n(Cc3ccccc3)c2n1`: “inactive”; `Cc1ccc(NC(=O)C2CC2c2ccccc2)cc1` (stereo not drawn): “inactive”.
As to `Cc1nnc(SCCC(=O)Nc2ccc(Cl)cc2)o1`, the outcome was inactive.
For the compound `N#Cc1ccc(CSc2nnc(-c3cccnc3)o2)cc1`, the compound was called inactive.
Turning to `O=C(CCSc1nnc(-c2ccncc2)o1)Nc1cccc(Cl)c1`, the outcome was inactive.
With `CCOC(=O)CN1NC2(CCC(C)CC2)NC1=S` (stereo not drawn), the compound was called inactive.
On to `Cc1nc2ccc(Cl)cc2nc(C)/c1=N\O`, for which the outcome was inactive.
With `O=c1c2c([N+](=O)[O-])cc([N+](=O)[O-])cc2sn1-c1ccc(Br)cc1`, the outcome was inactive.
For `O=[N+]([O-])c1ccc2nc(SCc3cn4cc(Cl)ccc4n3)[nH]c2c1`, the compound was called inactive.
The value for `O=c1c2cc(Cl)ccc2nc(-c2ccccc2Cl)n1O` was “inactive”; that for `O=C(NNc1nc2ccccc2s1)c1ccc(F)cc1` was “inactive”.
On to `CC(C)CCC1=NN(C(=O)c2ccco2)C(O)(C(F)(F)F)C1` (stereo not drawn), for which the result was inactive.
As for `CCOC(=O)C1(CC2CCCCO2)CCN(Cc2nccn2-c2ccc(OC)cc2)CC1` (stereo not drawn), the call was inactive.
Regarding `NNC(=O)COc1cccc(Oc2ccccc2)c1`, the result was inactive.
Take `CCCCNS(=O)(=O)c1ccc(OCC(=O)OC)cc1`: the call was inactive.
The value for `COC(=O)c1ccc(OCC(=O)c2cccc(OC)c2)cc1` was “inactive”; that for `C=CCOC(=O)c1ccc(-n2cnc(C)n2)nc1` was “inactive”.
Next, `CCn1cc(/C=N\NC(=O)c2ccc(F)cc2)cn1`: “inactive”; `O=C(c1cc(F)ccc1F)C1CCCN(Cc2ccc3nonc3c2)C1` (stereo not drawn): “inactive”; `Cc1ccc(NC(=S)C2=C(O)c3sccc3N(C)S2(=O)=O)cc1`: “inactive”.
Next, `COc1ccc(CC(=O)Nc2nccs2)cc1OC`: “inactive”.
Take `N#Cc1ccsc1NC(=O)c1ccc(Cl)c([N+](=O)[O-])c1`: the compound was classed as inactive.
With `O=C(Nc1sc2c(c1C(=O)O)CCCCC2)c1ccccc1F`, the call was inactive.
Consider `O=C1NC(=O)N(Cc2ccco2)C(=O)/C1=C\c1cccn1CCOc1ccc(Cl)cc1`, for which the result was inactive.
As for `CCCCCOc1ccc(CSC2=NCCN2)cc1[N+](=O)[O-]`, the compound was called inactive.
For `Cc1cc(Br)ccc1OCCCCN1CCC(C)CC1`, the compound was classed as inactive.
As to `C=CCN(CC=C)CC(=O)Nc1ccc(S(N)(=O)=O)cc1`, the outcome was inactive.
Next, `NC(=O)CN1CCN(C2CC(=O)N(CCc3ccccc3)C2=O)CC1` (stereo not drawn): “inactive”; `COC(=O)c1cccc(COC(=O)c2cc3ccccc3oc2=O)c1`: “inactive”; `O=C(COC(=O)C1CC2C=CC1C2)Nc1ccccc1` (stereo not drawn): “inactive”.
With `O=c1oc2ccccc2c2c1nnn2CCO`, the compound was called inactive.
Next, `CCC(C)n1c(=S)[nH]c2ccccc2c1=O` (stereo not drawn): “inactive”.
For `CCOC(=O)c1sc(NC(=O)CCN2CC(C)OC(C)C2)c(C(=O)OCC)c1C` (stereo not drawn), the outcome was inactive.
`OCC1(CCOc2ccccc2)CCN(Cc2cc(Cl)ccc2O)CC1`: the result was inactive.
Next, `c1ccc(OCc2nn3c(-c4ccccn4)nnc3s2)cc1`: “inactive”; `O=[N+]([O-])c1ccc(-c2nc3ccc([N+](=O)[O-])cc3[nH]2)cc1`: “inactive”.
Next, `O=[N+]([O-])c1ccc2nc(SCc3cn4ccccc4n3)[nH]c2c1`: “inactive”; `C/C(=N/NC(=O)c1cc2ccccc2cc1O)C1C(=O)c2ccccc2C1=O`: “inactive”; `O=C(NCC1CCCCC1)c1ccc([N+](=O)[O-])cc1`: “inactive”.
For the compound `O=C(COC(=O)c1ccc(Br)o1)NC1CCCCC1`, the compound was classed as inactive.
Next, `O=C(CCSc1ccc(Cl)cc1)NC1CCCC1`: “inactive”.
Turning to `Oc1ccc2cc(Br)ccc2c1CN1CCCC1`, the compound was classed as inactive.
As to `Nc1c(Cl)cc(Cl)cc1C(=O)OCC(=O)N1CCCC1`, the compound was called inactive.
Regarding `CCCOC(=O)NC1CCS(=O)(=O)C1` (stereo not drawn), the result was inactive.
Regarding `CCCCN(C/C=C/c1ccccc1OC)Cc1ccccc1`, the call was inactive.
Take `CCOC(=O)C1CCN(Cc2ccc(-c3ccccc3)cc2)CC1`: the outcome was inactive.
On to `CC(C)N=C1SC(CC(=O)Nc2ccccc2)C(=O)N1C(C)C` (stereo not drawn), for which the result was inactive.
The value for `O=C(COC(=O)c1ccccc1Br)Nc1ccccc1F` was “inactive”; that for `CCOC(=O)C1=C(C)NC(=O)NC1c1ccc(-c2ccc(F)cc2)o1` (stereo not drawn) was “inactive”; that for `Fc1ccc(-c2nnc(-c3ccc(F)cc3)o2)cc1` was “inactive”.
Take `CCC(C)(C)NC(=O)c1ccc(Br)o1`: the call was inactive.
On to `CCC(=O)c1ccc(OC(=O)c2ccc(Br)o2)cc1`, for which the result was inactive.
As for `O=C(NC1CCCC1)c1nc2c(nnn2Cc2cccc(Cl)c2)c(=O)[nH]1`, the outcome was inactive.
Regarding `COc1ccc(O)c(C(=O)CC(=O)c2ccc(F)cc2)c1`, the outcome was inactive.
The value for `NC(=O)c1cccnc1Nc1cccc(F)c1` was “inactive”.
Consider `c1ccc(-c2noc(CC3CCCCC3)n2)nc1`, for which the call was inactive.
Next, `Sc1oc(-c2ccccc2)cc1C=Nc1ccccc1`: “inactive”; `COc1ccc(NC(=O)CO/N=C2/CCCc3nonc32)c(OC)c1`: “inactive”.
Consider `O=C(N/N=C/c1cc(Br)cc(Br)c1O)c1cccc(N2CCCC2=O)c1`, for which the result was inactive.
With `O=C(N/N=C/c1ccccc1O)c1cccc(C(F)(F)F)c1`, the compound was called inactive.
As for `O=C(COC(=O)c1ccccc1)NC12CC3CC(CC(C3)C1)C2`, the outcome was inactive.
As for `CCCNC(=O)OCC12CC3CC(CC(C3)C1)C2`, the compound was classed as inactive.
Regarding `CCCCCCCC(=O)N/N=C(\C)c1ccc(O)cc1O`, the call was inactive.
Next, `CSC1=N/C(=C\c2ccc(Br)o2)C(=O)S1`: “inactive”.
As to `CC(=O)Nc1cccc(-c2nc3ccccc3c(=O)o2)c1`, the outcome was inactive.
In the case of `O=C(N/N=C/c1cn[nH]c1-c1ccccc1)c1ccco1`, the compound was called inactive.
Take `O=C(NNC1CC(=O)N(c2ccccc2)C1=O)c1ccco1` (stereo not drawn): the result was inactive.
